The entries come from a sample that favours the strongest signals as a whole.
Legend:
Test in all cases: glycan array binding signal (z-score within array); higher = stronger binding
Details in all cases: glycan notation: IUPAC condensed, linker removed
[1] = biological target: Fuc(a1-2)Gal(b1-3)GalNAc(b1-3)Gal
Outline: (§1)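 Arrays were curated from the Consortium for Functional Glycomics database, 3228 in total, and kept only where the protein sequence was available. Binding is expressed as a within-array Z-score. This score was averaged across arrays of the same protein sequence at different concentrations or buffers and across linkers, and negative values can be read as non-binding.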

[2] = biological target: Fuc(a1-2)Gal(b1-3)GlcNAc(b1-3)GalNAc
Outline: as §1

Fuc(a1-2)Gal(b1-4)Glc = biological target: Fuc(a1-2)Gal(b1-4)Glc
Outline: as §1

[3] = biological target: Fuc(a1-2)Gal(b1-4)GlcNAc6S
Outline: as §1

[4] = biological target: Fuc(a1-2)Gal(b1-4)[Fuc(a1-3)]GlcNAc(b1-2)[Fuc(a1-2)Gal(b1-4)[Fuc(a1-3)]GlcNAc(b1-4)]Man(a1-3)[Fuc(a1-2)Gal(b1-4)[Fuc(a1-3)]GlcNAc(b1-2)Man(a1-6)]Man(b1-4)GlcNAc(b1-4)GlcNAc
Outline: as §1

[5] = biological target: Fuc(a1-2)Gal(b1-4)[Fuc(a1-3)]GlcNAc(b1-3)Gal(b1-4)[Fuc(a1-3)]GlcNAc(b1-3)Gal(b1-4)[Fuc(a1-3)]GlcNAc
Outline: as §1

[6] = biological target: Fuc(a1-2)[Gal(a1-3)]Gal(b1-4)GlcNAc(b1-2)Man(a1-3)[Fuc(a1-2)[Gal(a1-3)]Gal(b1-4)GlcNAc(b1-2)Man(a1-6)]Man(b1-4)GlcNAc(b1-4)GlcNAc
Outline: as §1

[7] = biological target: Fuc(a1-2)[Gal(a1-4)]Gal(b1-4)GlcNAc
Outline: as §1

[8] = biological target: Fuc(a1-2)[GalNAc(a1-3)]Gal(b1-4)GlcNAc(b1-3)GalNAc
Outline: as §1

[9] = biological target: Fuc(a1-3)[Gal(b1-4)]GlcNAc(b1-6)GalNAc
Outline: as §1

[10] = biological target: Fuc(a1-3)[Gal3S(b1-4)]Glc
Outline: as §1

[11] = biological target: Fuc(a1-3)[GalNAc(b1-4)]GlcNAc
Outline: as §1

Gal(a1-3)Gal(b1-3)GlcNAc = biological target: Gal(a1-3)Gal(b1-3)GlcNAc
Outline: as §1

[12] = biological target: Gal(a1-4)Gal(b1-4)GlcNAc(b1-2)Man(a1-3)[Gal(a1-4)Gal(b1-4)GlcNAc(b1-2)Man(a1-6)]Man(b1-4)GlcNAc(b1-4)GlcNAc
Outline: as §1

Gal(b1-3)GalNAc = biological target: Gal(b1-3)GalNAc
Outline: as §1

[13] = biological target: Gal(b1-3)GalNAc(b1-4)Gal(b1-4)Glc
Outline: as §1

[14] = biological target: Gal(b1-3)GlcNAc(a1-6)Gal(b1-4)GlcNAc
Outline: as §1

[15] = biological target: Gal(b1-3)GlcNAc(b1-3)Gal(b1-4)GlcNAc(b1-2)Man(a1-3)[Gal(b1-3)GlcNAc(b1-3)Gal(b1-4)GlcNAc(b1-2)Man(a1-6)]Man(b1-4)GlcNAc(b1-4)GlcNAc
Outline: as §1

[16] = biological target: Gal(b1-3)[Fuc(a1-4)]GlcNAc(b1-3)Gal(b1-4)[Fuc(a1-3)]GlcNAc
Outline: as §1

Gal(b1-4)Gal = biological target: Gal(b1-4)Gal
Outline: as §1

[17] = biological target: Gal(b1-4)GlcNAc(b1-2)Man(a1-6)[GlcNAc(b1-2)Man(a1-3)]Man(b1-4)GlcNAc(b1-4)GlcNAc
Outline: as §1

[18] = biological target: Gal(b1-4)GlcNAc(b1-3)Gal(b1-4)GlcNAc(b1-3)Gal(b1-4)GlcNAc(b1-3)Gal(b1-4)GlcNAc(b1-3)Gal(b1-4)GlcNAc(b1-2)Man(a1-3)[Gal(b1-4)GlcNAc(b1-3)Gal(b1-4)GlcNAc(b1-3)Gal(b1-4)GlcNAc(b1-3)Gal(b1-4)GlcNAc(b1-3)Gal(b1-4)GlcNAc(b1-2)Man(a1-6)]Man(b1-4)GlcNAc(b1-4)GlcNAc
Outline: as §1

[19] = biological target: Gal(b1-4)GlcNAc(b1-3)Gal(b1-4)GlcNAc(b1-3)Gal(b1-4)GlcNAc(b1-3)Gal(b1-4)GlcNAc(b1-3)Gal(b1-4)GlcNAc(b1-2)[Gal(b1-4)GlcNAc(b1-3)Gal(b1-4)GlcNAc(b1-3)Gal(b1-4)GlcNAc(b1-3)Gal(b1-4)GlcNAc(b1-3)Gal(b1-4)GlcNAc(b1-6)]Man(a1-6)[Gal(b1-4)GlcNAc(b1-3)Gal(b1-4)GlcNAc(b1-3)Gal(b1-4)GlcNAc(b1-3)Gal(b1-4)GlcNAc(b1-3)Gal(b1-4)GlcNAc(b1-2)Man(a1-3)]Man(b1-4)GlcNAc(b1-4)[Fuc(a1-6)]GlcNAc
Outline: as §1

[20] = biological target: Gal3S(b1-4)[Fuc(a1-3)]Glc6S
Outline: as §1

Gal6S(b1-4)GlcNAc6S = biological target: Gal6S(b1-4)GlcNAc6S
Outline: as §1

[21] = biological target: GalNAc(b1-4)GlcNAc(b1-2)Man
Outline: as §1

GalNAc(b1-4)GlcNAc6S = biological target: GalNAc(b1-4)GlcNAc6S
Outline: as §1

[22] = biological target: GalNAc3S(b1-4)[Fuc(a1-3)]GlcNAc
Outline: as §1

GlcA(b1-3)Gal = biological target: GlcA(b1-3)Gal
Outline: as §1

[23] = biological target: GlcNAc(a1-6)Gal(b1-4)GlcNAc
Outline: as §1

[24] = biological target: GlcNAc(b1-2)[GlcNAc(b1-4)]Man(a1-3)[GlcNAc(b1-2)Man(a1-6)]Man(b1-4)GlcNAc(b1-4)GlcNAc
Outline: as §1

GlcNAc(b1-3)Gal(b1-4)Glc = biological target: GlcNAc(b1-3)Gal(b1-4)Glc
Outline: as §1

GlcNAc(b1-4)GlcNAc = biological target: GlcNAc(b1-4)GlcNAc
Outline: as §1

[25] = biological target: GlcNAc(b1-4)[GlcNAc(b1-6)]GalNAc
Outline: as §1

[26] = biological target: Man(a1-2)Man(a1-2)Man(a1-3)Man
Outline: as §1

[27] = biological target: Man(a1-2)Man(a1-3)[Man(a1-2)Man(a1-6)]Man(a1-6)[Man(a1-2)Man(a1-2)Man(a1-3)]Man
Outline: as §1

Neu5Ac(a2-3)Gal = biological target: Neu5Ac(a2-3)Gal
Outline: as §1

[28] = biological target: Neu5Ac(a2-3)Gal(b1-3)GlcNAc(b1-2)Man(a1-3)[Neu5Ac(a2-3)Gal(b1-3)GlcNAc(b1-2)Man(a1-6)]Man(b1-4)GlcNAc(b1-4)GlcNAc
Outline: as §1

[29] = biological target: Neu5Ac(a2-3)Gal(b1-3)[Fuc(a1-4)]GlcNAc(b1-3)Gal(b1-4)[Fuc(a1-3)]GlcNAc
Outline: as §1

Neu5Ac(a2-3)Gal(b1-4)Glc = biological target: Neu5Ac(a2-3)Gal(b1-4)Glc
Outline: as §1

[30] = biological target: Neu5Ac(a2-3)[Neu5Ac(a2-6)]GalNAc
Outline: as §1

Neu5Ac(b2-6)GalNAc = biological target: Neu5Ac(b2-6)GalNAc
Outline: as §1

B1: FimA (Actinomyces oris) (protein)
chain: MHHHHHHSSGVDLGTENLYFQSNAETPNYGNIKTDATGSLVIHKHLTGGGKDIGTPTGTAQNADDKGPAVEGVVFTAYPITDINLKDPAGWDTISNLSRTGVPDSACANPAAPTLGAHQFGTPKVSPATTKEGLATITEMPVQAYLVCETTTPGDIVQKAKPFVVTIPHPNTAAGADGQWIYDVNVYPKNEAIDVDKTIQAQKLNGYGVGSLIKFPVESTAPTLDAKSFYKYFQLKDTLDERLSEVTATDVSLEGTPLQPTDYKVETKQQTVTVTFTAEGLKKIKAAPGKKVSAVFQGKVTKAGNGAITNRAQVISDTLYAEQPPTPETPPTDPENPPTSDEVISRWGDLSIKKVDTHQQGQTKAGLQGAQFQLYKAKNAYANTCSNEKEGAPIAINGQTTLTTDAQGAIDIKGLFISDSIDGADRDNQVNAMERCYVLVETKAPAGYVLPAGNGAATPVKVKAGEETTDNVTVENTKQSVPGLPLTG
glycan array binding signal (z-score) [1]: 11.8
glycan array binding signal (z-score) [2]: -0.927
glycan array binding signal (z-score) (Fuc(a1-2)Gal(b1-4)Glc): -0.719
glycan array binding signal (z-score) [3]: -0.627
glycan array binding signal (z-score) [4]: -0.358
glycan array binding signal (z-score) [5]: -0.317
glycan array binding signal (z-score) [6]: 5.11
glycan array binding signal (z-score) [7]: 5.14
glycan array binding signal (z-score) [8]: -0.408
glycan array binding signal (z-score) [9]: -0.64
glycan array binding signal (z-score) [10]: -0.294
glycan array binding signal (z-score) [11]: 3.5
glycan array binding signal (z-score) (Gal(a1-3)Gal(b1-3)GlcNAc): -0.412
glycan array binding signal (z-score) [12]: -0.497
glycan array binding signal (z-score) (Gal(b1-3)GalNAc): 0.278
glycan array binding signal (z-score) [13]: 3.27
glycan array binding signal (z-score) [14]: -0.165
glycan array binding signal (z-score) [15]: -0.744
glycan array binding signal (z-score) [16]: 0.459
glycan array binding signal (z-score) (Gal(b1-4)Gal): 0.292
glycan array binding signal (z-score) [17]: -0.044
glycan array binding signal (z-score) [18]: 3.42
glycan array binding signal (z-score) [19]: 5.1
glycan array binding signal (z-score) [20]: 3.23
glycan array binding signal (z-score) (Gal6S(b1-4)GlcNAc6S): 4.75
glycan array binding signal (z-score) [21]: -0.783
glycan array binding signal (z-score) (GalNAc(b1-4)GlcNAc6S): 4.1
glycan array binding signal (z-score) [22]: -0.099
glycan array binding signal (z-score) (GlcA(b1-3)Gal): 0.311
glycan array binding signal (z-score) [23]: -1.18
glycan array binding signal (z-score) [24]: -0.403
glycan array binding signal (z-score) (GlcNAc(b1-3)Gal(b1-4)Glc): -0.311
glycan array binding signal (z-score) (GlcNAc(b1-4)GlcNAc): -0.621
glycan array binding signal (z-score) [25]: -0.564
glycan array binding signal (z-score) [26]: 4.88
glycan array binding signal (z-score) [27]: -0.88
glycan array binding signal (z-score) (Neu5Ac(a2-3)Gal): -0.143
glycan array binding signal (z-score) [28]: -0.233
glycan array binding signal (z-score) [29]: 0.196
glycan array binding signal (z-score) (Neu5Ac(a2-3)Gal(b1-4)Glc): -0.06
glycan array binding signal (z-score) [30]: 0.518
glycan array binding signal (z-score) (Neu5Ac(b2-6)GalNAc): -0.85

Reference: the supplement of paper PMC8728848
